# Measured values as given in PubChem BioAssay AID504720 (Sanford-Burnham Center for Chemical Genomics, 2011).
# The whole screen tested about 350,000 compounds, of which about 1,100 (0.31%) were called active. This is one part of a sample in which actives are shown more often than they occur. Cut-off read from the data, not from the text of the source: active = activation above about 50%; inactive = the rest.
# Biological target: Endoribonuclease toxin MazF (Escherichia coli (strain K12)) (UniProt P0AE70)
# Experiment: activators of E. coli MazEF toxin-antitoxin RNase, primary screen, biochemical, fluorescence, uHTS (AID 504720)
# Conditions: FAM/BHQ RNA-DNA oligo cleavage fluorescence, 5 h, at 20 µM, active compounds read high
# Endoribonuclease toxin MazF (Escherichia coli (strain K12)), sequence (P0AE70 whole entry, looked up): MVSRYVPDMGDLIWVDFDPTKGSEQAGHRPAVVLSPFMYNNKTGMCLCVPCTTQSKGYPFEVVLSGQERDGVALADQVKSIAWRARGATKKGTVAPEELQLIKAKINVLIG
row,SMILES,activation
1,CCOc1ccc(/C=C/C(=O)OCC(=O)c2ccccc2OC)cc1OC,-8.54% (inactive)
2,O=c1c2ccccc2nc(/C=C/c2ccc(F)cc2)n1-c1ccccc1O,-12.9% (inactive)
3,Cc1nnc2n1N=C(c1ccc3c(c1)NC(=O)CO3)CS2,-1.68% (inactive)
4,COCCNc1nc(-c2ccccc2)nc2c1oc1ccccc12,10.6% (inactive)
5,O=C(NCC12CC3CC(C1)CC(CNC(=O)N1CCCC1)(C3)C2)N1CCCC1,-3.78% (inactive)
6,O=C(CN1CCN(c2ccc(O)cc2)CC1)Nc1ccc(-c2ccccc2)cc1,111% (active)
7,Cc1nc(Nc2ccc3c(c2)OCCO3)c2nnn(Cc3ccccc3Cl)c2n1,-3.74% (inactive)
8,CCCCCCNCCn1cnc2c(N)ncnc21,2.79% (inactive)
9,CC(C)(C)OC(=O)CNC(=O)c1[nH]cnc1C(=O)N[C@@H](CCCCN)C(=O)OC(C)(C)C,-1.01% (inactive)
10,CC(=O)c1sc(NC(=O)c2cccc3ccccc23)nc1C,63.5% (active)
11,O=C(Cc1ccccc1)Nc1ccc(NC(=O)c2cccnc2)cc1,-0.44% (inactive)
12,COc1ccc(/C=C/c2c(-c3cccc(C)c3)oc3ccc(-c4ccc5c(c4)OCO5)cc23)cc1,-7.77% (inactive)
13,CCc1ccc2nc(Nc3ncc(C(C)=O)c(C)n3)nc(C)c2c1,-3.52% (inactive)
14,CCOC(=O)c1c(C)[nH]c(C)c1C(=O)COC(=O)/C=C/c1cccc([N+](=O)[O-])c1,3.22% (inactive)
15,Cc1cccc(-n2c(O)c(C=Nc3ccccc3N)c(=O)[nH]c2=O)c1,10.4% (inactive)
16,O=C(COC(=O)c1cccc(Cl)c1)NC(=O)NCc1ccccc1,-3.25% (inactive)
17,CCOc1ccc(N(CC(=O)NCCOc2ccccc2OC)S(=O)(=O)c2ccccc2)cc1,-0.33% (inactive)
18,O=C(NCCCO)/C(=C\C=C\c1ccccc1)NC(=O)c1ccccc1Cl,-2.84% (inactive)
19,CC(C)N=C1CCCC1C(=S)SSC(=S)C1CCCC1=NC(C)C (stereo unspecified),1.19% (inactive)

row,SMILES,activation
1,COCCNC(=S)N1CCN(C)CC1,-2.39% (inactive)
2,Cc1scc(C(=O)NNC(=S)NCc2ccccc2)c1C,51.1% (active)
3,CCOC(=O)C1CCN(C(=O)c2oc3ccc(S(=O)(=O)N4CCCCCC4)cc3c2C)CC1,-5.11% (inactive)
4,COC(=O)Cc1csc(/N=C/c2c(O)n(-c3cccc(C(F)(F)F)c3)c(=O)c3ccccc23)n1,-24.2% (inactive)
5,COc1cc(OC)c(C(=S)N2CCCC2)cc1OC,9.16% (inactive)
6,CC[C@]1(C(=O)OC)[C@H]2C(=O)N(C)C(=O)[C@H]2[C@H]2CN(C)C(=NCc3ccccc3)N21,74.5% (active)
7,COCCCNC(=O)c1c(F)c(F)c(F)c(F)c1F,5.56% (inactive)
8,COc1ccc(OC)c(NC(=O)c2cnn(-c3ccccc3Cl)c2NC(=O)c2ccco2)c1,4.29% (inactive)
9,CN(C)c1ccc(C2N(C)C(=O)c3ccccc3N2C)cc1 (stereo unspecified),-0.422% (inactive)
10,COc1cc(C(=O)NCc2nnc(SCC(=O)Nc3nc4ccc(C)cc4s3)o2)cc(OC)c1OC,12.4% (inactive)
11,Cn1cccc1/C=C1\SC(=S)N(NC(=O)c2ccc(Cl)cc2)C1=O,140% (active)
12,CCN1/C(=C/c2ccc3ccc(C)cc3[n+]2CC)Sc2ccccc21,72.6% (active)
13,COc1ccc(NC(=O)CSc2nnc(-c3ccccc3F)n2C2CC2)cc1S(N)(=O)=O,3.2% (inactive)
14,COc1ccc(CN(C)C(=S)Nc2ccc(Cl)cc2Cl)cc1,7.07% (inactive)
15,COc1ccc(C(=O)Nc2ccc(C3(C#N)CCCC3)cc2)cc1OC,-19.2% (inactive)
16,Cc1c(Cl)cccc1NC(=S)N(Cc1ccccc1)Cc1cccnc1,13.1% (inactive)
17,COc1ccc(CCNC(=O)CSc2nc(C)nc3c2oc2ccccc23)cc1OC,6.58% (inactive)
18,Cc1ccc(-c2nn(-c3ccccc3)cc2/C=C2\SC(=S)N(CCCCCC(=O)O)C2=O)o1,3200% (active)
19,CC(=O)c1sc(NC(=O)C2=NN(c3ccccc3)C(=O)CC2)nc1C,0.238% (inactive)

row,SMILES,activation
1,O=C(CN1CCOCC1)Nc1ccccc1,6.62% (inactive)
2,O=C(NCc1cccc(Cl)c1)C1=CC=CN2CCS(=O)(=O)N=C12,-3.56% (inactive)
3,CCOC(=O)c1cc(NC(=O)c2cccnc2)ccn1,0.906% (inactive)
4,COc1cc(OC)cc(C(=O)Nc2ccc(-c3nc4ccccc4o3)c(O)c2)c1,-11.7% (inactive)
5,COc1c(C)c2c(c(O)c1C/C=C(\C)CCC(=O)O)C(=O)OC2,6.86% (inactive)
6,COc1ccc(N=Cc2c(O)n(C)c(=O)[nH]c2=O)cc1,-3.16% (inactive)
7,C/C(=N\OC(=O)c1ccccc1)c1c(C)nc2cc(C)ccn12,4.56% (inactive)
8,CNC(=O)c1c(NC(NC(=O)c2ccco2)C(=O)c2ccc(Cl)cc2)sc2c1CCCC2 (stereo unspecified),-0.431% (inactive)
9,COc1cccc(/C=N/NC(=O)c2[nH]nc3c2CCc2ccccc2-3)c1O,160% (active)
10,CCOc1ccc(S(=O)(=O)Nc2cccc(C(=O)NCC3(N4CCCCC4)CCCCC3)c2)cc1,-1.19% (inactive)
11,COc1cc(N=Cc2c(O)c3ccccc3oc2=O)c(OC)cc1Cl,221% (active)
12,CCOC(=O)c1ccc(NC(=O)c2ccc(NC(=O)C3CCCO3)cc2)cc1 (stereo unspecified),2.03% (inactive)
13,Cc1[nH]c(C)c(S(=O)(=O)N2CCC(C)CC2)c1C(=O)N1CCCC1,1.65% (inactive)
14,CSCCC1NC2(C(=O)Nc3ccc(Cl)cc32)[C@@H]2C(=O)N(C3CCCC3)C(=O)[C@H]12 (stereo partly specified),2.84% (inactive)
15,COc1cc(/C=N/NC(=O)c2cccnc2)ccc1OC(=O)c1cccc(Br)c1,8.67% (inactive)
16,CCOc1ccc(N2C(=O)/C(=C/c3ccc(C)o3)N(C)C2=S)cc1,53.2% (active)
17,CCn1c(O)c(N=NC(=O)c2cccc(S(=O)(=O)N3CCCCC3)c2)c2ccccc21,-8.66% (inactive)
18,COc1ccc(N=C2C=CC(=O)O2)cc1,6.95% (inactive)
